The list is not random: actives were taken first. Their share in the collection is about 14%.
Pf growth 48h – inhibits P. falciparum growth in the first generation, 48 h; actives 5.9% (n = 310,000); P. falciparum luciferase growth in erythrocytes, 48 h; Potency, µM (top dose mostly 28.7 µM), for the others: at the highest dose activity change, negative = inhibition, most hits filed as inhibitors; further: potency means the concentration at half of the fitted maximal effect
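Luciferase-expressing P. falciparum in infected erythrocytes (2% hematocrit, 0.1% parasitemia final) in RPMI 1640/0.5% Albumax were exposed to compound for 48 hours at 37 C, 5% CO2; growth read as luminescence.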
Sm TGR inh – S. mansoni TGR enzyme inhibition; Potency, µM (titrated, usually from 114 µM), for the others: at the highest dose activity change, negative = inhibition, hits mostly inhibitors; purified TGR, DTNB reduction, TNB absorbance 405 nm; AID 485364; actives 3% (n = 360,000); further: potency means the concentration at half of the fitted maximal effect; nearly all actives have a fitted effect of over 60% in size
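TGR 20 nM + NADPH 100 uM (dispensed conc.), cpd preinc 15 min RT; start with NADPH (500 uM addition) then DTNB (15 mM addition). Kinetic TNB absorbance, 405 nm filter. Four-parameter Hill fit across titration.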
Giardia FBPA inh – Giardia lamblia aldolase inhibition. A8B2U2. purified Giardia FBPA. Potency, µM (doses to about 59.6 µM), for the others: at the highest dose activity, negative = inhibition, usual class: inhibitors. actives 0.71% (n = 290,000). AID 2451; further: potency means the concentration at half of the fitted maximal effect; nearly all actives have a fitted effect of over 55% in size
Target sequence (A8B2U2 whole entry, looked up): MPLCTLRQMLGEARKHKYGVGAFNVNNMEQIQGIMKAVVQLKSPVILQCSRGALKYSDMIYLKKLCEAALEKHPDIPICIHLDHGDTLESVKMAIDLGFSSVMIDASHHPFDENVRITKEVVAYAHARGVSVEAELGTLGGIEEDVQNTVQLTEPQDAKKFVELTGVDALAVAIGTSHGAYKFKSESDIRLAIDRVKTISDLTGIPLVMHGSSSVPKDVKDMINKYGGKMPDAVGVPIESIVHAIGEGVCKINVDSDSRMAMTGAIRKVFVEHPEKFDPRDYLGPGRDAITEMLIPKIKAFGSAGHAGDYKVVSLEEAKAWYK
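Giardia FBPA (40 nM reagent) was preincubated 10 min at RT with compound (up to 57.5 uM final), then substrate plus GAPDH/TPI/NAD/arsenate coupling system with diaphorase/resazurin was added; resorufin fluorescence (525/598 nm) was read after 20 min.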
Pf growth 96h – P. falciparum growth inhibition at 96 hours; Potency, µM (titrated, usually from 28.7 µM), inactives show at the highest dose activity change, negative = inhibition, actives largely listed as inhibitors; P. falciparum luciferase reporter growth, 96 h; actives 6.9% (n = 320,000); further: potency means the concentration at half of the fitted maximal effect
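Delayed-death screen, second-generation endpoint: infected erythrocytes, 2% hematocrit, 0.05% parasitemia final; 96 hours at 37 C, 5% CO2; luciferase detection reagent; luminescence decrease equals reduced growth.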
HCMV inh – inhibitors of human cytomegalovirus | HFF cells, HCMV-luciferase reporter, 72 h; stronger effect = lower value | activity change, negative = inhibition, % at 57.5 µM | actives 4.5% (n = 410,000) | AID 1259415; in the data active means activity change below about -60%; inconclusive means no clear call, values can overlap the other calls; inactive means above about -39%
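Compounds were evaluated in HFFs infected with an HCMV luciferase reporter virus (MOI 1 PFU/cell). Luciferase in lysates collected 72 h post infection served as the replication measure.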
Active calls of the source: *; ? = inconclusive; . = not tested or not shown. Unless noted, the call rests on the fitted dose curve; in most records, active means well fitted curve in the direction sought with a large enough effect; inconclusive means small, poorly fitted or top-dose-only effect, or another doubt; inactive means no such curve, though single readings can be large; an effect the other way counts as inactive or inconclusive. On the % scale 0 is the no-effect control and ±100 the full control effect.

SMILES | Pf growth 48h | Sm TGR inh | Giardia FBPA inh | Pf growth 96h | HCMV inh
Clc1ccccc1OCc1nc(-c2ccccn2)no1 | 293% | -2% | -6% | . | 56
CC(C)Oc1ccc(C2c3c(oc4ccccc4c3=O)C(=O)N2CCCN2CCOCC2)cc1 (centres undefined) | ? | 40µM* | -8% | ? | -27
O=C(CNc1cccc2ccccc12)N/N=C/c1ccc(OC(=O)/C=C/c2ccco2)cc1 | ? | 4% | -13% | -7% | -7
C#CCOCCOCCOCCNc1nc(N2CCN(C(=O)C([C@@H](C)O)n3cc([C@@H](N)CCCCN)nn3)CC2)nc(N2CCN(C(=O)C([C@@H](C)O)n3cc([C@@H](N)CCCCN)nn3)CC2)n1 (some centres undefined) | . | . | . | . | -22
Cc1cc(-n2ccnc2)n2c(nc3ccccc32)c1C#N | . | 5% | -1% | -47% | -11
COc1c(C(=O)NC(=S)Nc2nnn(C)n2)cc2ccccc2c1Br | -6% | 0% | ? | 0% | -24
COc1ccc(SC[C@H](Cc2ccccc2)N2CC[C@@H](C)CCC2=O)cc1 | 12µM* | -16% | . | ? | -36
Cc1ccc2occ(/C=N/NC(=O)c3ccncc3)c(=O)c2c1 | 10% | -16% | 8% | 3.7µM* | -31
CCOc1cc2sc(N3CCC(C(=O)Nc4ccccc4Cl)CC3)nc2cc1Br | . | 6% | . | . | -12
CCCCCCCCCCCCSCCOCCO | -13% | . | -7% | -21% | .
O=C(Oc1ccc([N+](=O)[O-])cc1)c1cncc(Br)c1 | 35% | 18µM* | -3% | -18% | -25
NC1=NC(c2ccccc2C(F)(F)F)N(c2ccc(F)c(Cl)c2)C(N)=N1 (centres undefined) | 1.9µM* | -6% | -2% | 9% | ?
CCN1CCN(C(=O)CS(=O)Cc2nc(-c3cccc(C)c3)oc2C)CC1 (centres undefined) | 14% | 40µM* | 11% | 23% | -25
CC1CCN(S(=O)(=O)c2cccc(C(=O)Nc3ccccc3)c2)CC1 | ? | 9% | -3% | 2.6µM* | -17
O=C(CSc1nnc(Nc2ccccc2)s1)NCc1ccco1 | -17% | ? | 0% | ? | 22
CC1(C)SC2C(C(=O)O)N=C(Cc3ccccc3)N2C1C(=O)O (centres undefined) | . | . | . | . | 4
Cc1ccc2ncc(C(=O)c3ccc(C)c(C)c3)c(S(=O)(=O)c3ccccc3)c2c1 | . | 1% | . | . | -92*
C#CCOCCOCCOCCNc1nc(N2CCN(C(=O)[C@H](Cc3cc4ccccc4[nH]3)n3cc([C@@H](N)Cc4ccc(O)cc4)nn3)CC2)nc(N2CCN(C(=O)[C@H](Cc3cc4ccccc4[nH]3)n3cc([C@@H](N)CC(C)C)nn3)CC2)n1 | 13µM* | -4% | 0% | 10µM* | .
Cc1ccc(NC(=O)c2cccc(OCc3c(C)noc3C)c2)cc1S(=O)(=O)Nc1ccccc1Cl | -1% | -2% | 2% | ? | -66*
Cc1cccc(-n2c(=O)c3ccccc3n3c(=S)[nH]nc23)c1C | -1% | -1% | 0% | 15% | -13
Cc1ccc(OCCCn2ccnc2)cc1C | ? | 0% | 5% | -39% | -34
Cc1ccc2nc(-c3ccc(NC(=S)NC4CC(C)(C)NC(C)(C)C4)cc3)sc2c1 | 169% | -27% | 2% | 375% | -102*
O=C(CCl)N1N=C(c2ccco2)CC1c1ccco1 (centres undefined) | 13µM* | 6.3µM* | 0% | 13µM* | -72*
CCOc1ccc(N(CC(=O)Nc2ccc3c(c2)OCCO3)S(=O)(=O)c2c(C)noc2C)cc1 | . | 15% | -8% | 10µM* | -21
CCC(C)(C)C1CCc2[nH]nc(C(=O)NCc3ccc(Cl)cc3)c2C1 (centres undefined) | ? | 0% | . | ? | -24
SMILES | Pf growth 48h | Sm TGR inh | Giardia FBPA inh | Pf growth 96h | HCMV inh
O=C(c1cccc(C(F)(F)F)c1)C1CCCN(C(=O)CN2CCOC2=O)C1 (centres undefined) | 1% | 6% | . | -1% | -28
CCNC(=O)CC1C(=O)N(c2ccc(F)cc2)C(=S)N1CCc1ccncc1 (centres undefined) | 13µM* | 1% | 0% | ? | 17
CCOC(=O)c1c(C)n(C(=O)c2ccco2)c(=O)n1C(=O)c1ccco1 | 18% | 35µM* | -11% | 17% | 25
CCCCNC(=O)c1ccc2nc(CC)c(N(CC)CCN(C)C)n2c1 | . | . | . | . | -15
O=C(NCC(=O)N(CCc1ccccc1)C(C(=O)NC1CCCC1)c1cccnc1)c1ccco1 (centres undefined) | 15µM* | -26% | 6% | 3% | .
CC(=O)OCC(=O)[C@@]1(O)CCC2C3CC[C@H]4CC(O)CC[C@@]4(C)C3C(=O)C[C@]21C (some centres undefined) | . | . | 0% | . | .
CCn1c(SCC(=O)N2CCC(C)CC2)nnc1-c1ccco1 | -9% | -31% | 9% | -4% | ?
C=CCCC(=O)Nc1nc(C)c(-c2csc(Nc3cc(OC)ccc3OC)n2)s1 | ? | -4% | 1% | 13µM* | -1
CC(=O)N1N=C(c2c(-c3ccccc3)c3cc(Br)ccc3[nH]c2=O)CC1c1ccco1 (centres undefined) | ? | 13µM* | 2% | 5.2µM* | ?
CN(C(=O)CSc1nc2ccc(NC(=O)c3ccc(F)cc3)cc2s1)c1ccccc1 | . | -1% | . | . | -81*
CCOc1ccccc1CNCc1c(C(=O)O)n(Cc2ccccc2)c2cc(OC)ccc12 | . | -3% | . | . | 14
O=C(NC1CCCc2ccccc21)c1cccc(Br)c1 (centres undefined) | -29% | -8% | 0% | ? | -78*
O=C(O)c1cccc(N2C(=O)/C(=C/c3ccc(SCc4ccc(Cl)cc4)o3)SC2=S)c1 | ? | 13µM* | ? | -4% | ?
CC(C)(C)c1ccc(-c2cc(C(=O)NNC(=O)Nc3ccccc3)c3ccccc3n2)cc1 | . | 6% | -6% | 4.7µM* | 95
Cc1cccnc1NC(=O)c1ccc(NS(=O)(=O)c2ccc3[nH]c(=O)[nH]c3c2)cc1 | 4% | -3% | . | 5% | -3
CCN(CC)S(=O)(=O)c1cccc(S(=O)(=O)N2CCCCC2)c1 | . | -3% | -1% | 0% | 0
COc1ccccc1N(C(=O)CNC(=O)c1ccco1)C(C(=O)NCC1CCCO1)c1ccccc1 (centres undefined) | 14% | -5% | . | 26% | -32
CC1Cc2cc(S(=O)(=O)NCc3ccccc3Cl)ccc2N1C(=O)C1CCC1 (centres undefined) | . | 1% | . | . | ?
COC(=O)[C@@]1(Cc2ccccc2)[C@H]2c3cc(C(=O)N4CCCC4)n(Cc4ccccc4)c3C[C@H]2CN1C(=O)c1ccccc1 | . | . | -2% | . | .

Screens as filed in PubChem.
